Data taken from PubChem BioAssay (NCI).
About 79,000 compounds went through this panel and 15% of them were active in at least one assay; those are over-represented in the sample as a whole. Active and inactive are the calls of the source. No stated cut-off is given here; in the data, active means growth inhibition above about 70%; inactive means the rest.

Legend:
[1] = NCI Yeast Anticancer Drug Screen. Data for the rad52 strain (AID 147);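 further: 0% = growth of vehicle-treated control cultures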; settings: S. cerevisiae rad52 mutant growth inhibition, active compounds read high
How it was run: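 Growth of repair-deficient yeast cells was compared between compound-treated and vehicle-treated cultures to give percent inhibition.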

[2] = NCI Yeast Anticancer Drug Screen. Data for the rad50EPP+ strain (AID 151);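 further: 0% = growth of vehicle-treated control cultures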; settings: S. cerevisiae rad50 mutant strain, active compounds read high
How it was run: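 Measured: growth inhibition of rad50EPP+ yeast. Reference: vehicle-treated controls. Screen uses strains with defined genetic alterations in DNA damage repair or cell cycle control.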

[3] = NCI Yeast Anticancer Drug Screen. Data for the mgt1 strain (AID 153); settings: S. cerevisiae mgt1 mutant growth inhibition, active compounds read high
How it was run: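 Compounds were applied to mgt1 mutant yeast, and growth was then compared against vehicle-treated control cultures to give percent inhibition.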

[4] = NCI Yeast Anticancer Drug Screen. Data for the rad50 strain (AID 155);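 further: 0% = growth of vehicle-only cultures of the same strain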; settings: S. cerevisiae rad50 strain growth inhibition, active compounds read high
How it was run: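 Cells are treated with compound, grown, and their growth is then scored against vehicle-only cultures of the same repair-deficient yeast strain.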

[5] = NCI Yeast Anticancer Drug Screen. Data for the mec2-1 strain (AID 157); settings: S. cerevisiae mec2-1 strain, active compounds read high
How it was run: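 Compounds were applied to mec2-1 yeast cells. Their growth was then compared with that of vehicle-treated cultures to give growth inhibition.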

[6] = NCI Yeast Anticancer Drug Screen. Data for the rad14 strain (AID 159);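 further: 0% = growth of vehicle-treated control cultures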; settings: S. cerevisiae rad14 strain growth inhibition, active compounds read high
How it was run: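 Readout: yeast growth inhibition, referenced to vehicle-only cultures. Strain bears a defined alteration in DNA damage repair.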

[7] = NCI Yeast Anticancer Drug Screen. Data for the sgs1 mgt1 strain (AID 161);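 further: 0% = growth of cultures given vehicle only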; settings: S. cerevisiae sgs1 mgt1 strain, active compounds read high
How it was run: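 Compounds are added to genetically altered yeast, and growth is compared with cultures given vehicle alone to give percent inhibition.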

[8] = NCI Yeast Anticancer Drug Screen. Data for the CLN2oe strain (AID 163);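 further: 0% = growth of vehicle-only control cultures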; settings: S. cerevisiae CLN2oe strain, active compounds read high
How it was run: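 Cells of an engineered yeast line with disturbed cell-cycle regulation are treated with compound. Inhibition of growth is then calculated relative to the vehicle-treated reference.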

[9] = NCI Yeast Anticancer Drug Screen. Data for the cln2 rad14 strain (AID 165);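 further: 0% = growth equal to vehicle treated cultures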; settings: S. cerevisiae cln2 rad14 strain, active compounds read high
How it was run: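 Strain: cln2 rad14 yeast, altered in cell cycle control and DNA damage repair. Read-out: growth inhibition vs vehicle.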

[10] = NCI Yeast Anticancer Drug Screen. Data for the bub3 strain (AID 167); settings: S. cerevisiae bub3 mutant strain, active compounds read high
How it was run: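 Part of a panel of yeast mutants defective in DNA damage repair or cell cycle regulation. Each strain is grown with compound, and inhibition is calculated relative to solvent-treated cultures.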

[11] = NCI Yeast Anticancer Drug Screen. Data for the wt2 strain (AID 169);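 further: 0% = growth of vehicle-treated yeast cultures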; settings: S. cerevisiae wt2 strain growth inhibition, active compounds read high
How it was run: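 Growth of compound-treated yeast is measured and expressed as inhibition relative to vehicle-only controls.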

[12] = NCI Yeast Anticancer Drug Screen. Data for the mlh1 strain (AID 171);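 further: 0% = growth of vehicle-treated control cultures of the same strain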; settings: S. cerevisiae mlh1 strain growth inhibition, active compounds read high
How it was run: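 Test agents were incubated with yeast bearing a defined DNA damage repair or cell cycle control alteration; values are growth inhibition normalised to vehicle-treated cultures.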

[13] = NCI Yeast Anticancer Drug Screen. Data for the sgs1 strain (AID 173);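 further: 0% = growth of vehicle-only control cultures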; settings: S. cerevisiae sgs1 mutant, active compounds read high
How it was run: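 Strain with an altered DNA repair or cell cycle pathway exposed to compound. Growth then measured. Value = inhibition versus vehicle control.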

[14] = NCI Yeast Anticancer Drug Screen. Data for the mlh1 rad18 strain (AID 175); settings: S. cerevisiae mlh1 rad18 strain growth inhibition, active compounds read high
How it was run: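 A repair-deficient yeast strain is exposed to test compound, and growth is scored relative to vehicle-treated controls.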

[15] = NCI Yeast Anticancer Drug Screen. Data for the rad18 strain (AID 177); settings: S. cerevisiae rad18 mutant growth inhibition, active compounds read high
How it was run: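 DNA-repair-defective yeast; compound treatment; growth inhibition scored against vehicle.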

[16] = at 5.0 µM (retest, dose inferred, filed as 0.5)
[17] = at 50.0 µM (retest, dose inferred, filed as 5.0)

Measured: growth inhibition

Nc1ccccc1C(=O)OCCc1ccccc1
inactive: [1]; at 1.2 µM -9% | [1]; at 3.7 µM -4% | [1]; at 11.0 µM -21% | [1]; at 33.0 µM -3% | [2]; at 1.2 µM -23% | [2]; at 3.7 µM -9% | [2]; at 11.0 µM 13% | [2]; at 33.0 µM 22% | [3]; at 1.2 µM -74% | [3]; at 3.7 µM -63% | [3]; at 11.0 µM -62% | [3]; at 33.0 µM -52% | [4]; at 1.2 µM -3% | [4]; at 3.7 µM -7% | [4]; [16] 36% | [4]; at 11.0 µM -31% | [4]; at 33.0 µM 13% | [5]; at 1.2 µM -8% | [5]; at 3.7 µM -4% | [5]; [16] 38% | [5]; at 11.0 µM -6% | [5]; at 33.0 µM 13% | [5]; at 50.0 µM 48.1% | [6]; at 1.2 µM -19% | [6]; at 3.7 µM -10% | [6]; at 11.0 µM -21% | [6]; at 33.0 µM -12% | [7]; [16] -17% | [7]; at 50.0 µM 68% | [8]; at 1.2 µM 19% | [8]; at 3.7 µM 17% | [8]; at 11.0 µM 14% | [8]; at 33.0 µM -1% | [9]; [16] 62% | [9]; at 50.0 µM 44.5% | [10]; at 1.2 µM -10% | [10]; at 3.7 µM 0% | [10]; [16] 12% | [10]; at 11.0 µM -1% | [10]; at 33.0 µM 5% | [11]; at 1.2 µM -16% | [11]; at 3.7 µM -15% | [11]; at 11.0 µM 3% | [11]; at 33.0 µM -12% | [12]; at 1.2 µM -15% | [12]; at 3.7 µM -17% | [12]; at 11.0 µM -18% | [12]; at 33.0 µM -7% | [13]; at 1.2 µM -38% | [13]; at 3.7 µM -32% | [13]; at 11.0 µM -32% | [13]; at 33.0 µM -28% | [14]; [16] 34% | [15]; at 1.2 µM -58% | [15]; at 3.7 µM -22% | [15]; at 11.0 µM -29% | [15]; at 33.0 µM -24%
active: [1]; at 100.0 µM 91% | [2]; at 100.0 µM 73% | [3]; at 100.0 µM 96% | [4]; [17] 93% | [4]; at 50.0 µM 82.9% | [4]; at 100.0 µM 97% | [5]; [17] 99% | [5]; at 100.0 µM 85% | [6]; at 100.0 µM 97% | [7]; [17] 74% | [8]; at 100.0 µM 91% | [9]; [17] 76% | [10]; [17] 78% | [10]; at 50.0 µM 89.5% | [10]; at 100.0 µM 76% | [11]; at 100.0 µM 94% | [12]; at 100.0 µM 97% | [13]; at 100.0 µM 94% | [14]; [17] 87% | [14]; at 50.0 µM 85.7% | [15]; at 100.0 µM 87%

COC1CC(CC2CCC(C)C(C(C)C(=O)O)O2)OC2(OC(C)(C3CCC(C)(C4OC(C5OC(O)(CO)C(C)CC5C)CC4C)O3)CC2C)C1C (stereo unspecified)
inactive: [1]; at 1.2 µM 17% | [1]; at 3.7 µM -3% | [1]; at 11.0 µM 22% | [2]; at 1.2 µM -12% | [2]; at 3.7 µM 0% | [2]; at 11.0 µM -12% | [2]; at 33.0 µM 40% | [4]; at 1.2 µM 24% | [4]; at 3.7 µM 19% | [4]; [16] 36% | [4]; at 11.0 µM 34% | [5]; at 1.2 µM -2% | [5]; at 3.7 µM -7% | [5]; [16] 28% | [5]; at 11.0 µM 12% | [6]; at 1.2 µM 5% | [6]; at 3.7 µM -6% | [6]; at 11.0 µM -4% | [7]; [16] -1% | [8]; at 1.2 µM -46% | [8]; at 3.7 µM -22% | [8]; at 11.0 µM 50% | [9]; [16] 26% | [10]; at 1.2 µM -4% | [10]; at 3.7 µM -4% | [10]; [16] 3% | [10]; at 11.0 µM 25% | [12]; at 1.2 µM -3% | [12]; at 3.7 µM -15% | [12]; at 11.0 µM 0% | [13]; at 1.2 µM -36% | [13]; at 3.7 µM -22% | [13]; at 11.0 µM -12% | [14]; [16] 30% | [15]; at 1.2 µM -17% | [15]; at 3.7 µM -25% | [15]; at 11.0 µM -11%
active: [1]; at 33.0 µM 93% | [1]; at 100.0 µM 98% | [2]; at 100.0 µM 90% | [4]; at 33.0 µM 96% | [4]; [17] 95% | [4]; at 50.0 µM 84.6% | [4]; at 100.0 µM 98% | [5]; at 33.0 µM 90% | [5]; [17] 95% | [5]; at 50.0 µM 90% | [5]; at 100.0 µM 97% | [6]; at 33.0 µM 89% | [6]; at 100.0 µM 96% | [7]; [17] 91% | [7]; at 50.0 µM 89% | [8]; at 33.0 µM 93% | [8]; at 100.0 µM 96% | [9]; [17] 88% | [9]; at 50.0 µM 84% | [10]; at 33.0 µM 84% | [10]; [17] 82% | [10]; at 50.0 µM 86.3% | [10]; at 100.0 µM 97% | [12]; at 33.0 µM 83% | [12]; at 100.0 µM 97% | [13]; at 33.0 µM 88% | [13]; at 100.0 µM 97% | [14]; [17] 96% | [14]; at 50.0 µM 87.8% | [15]; at 33.0 µM 93% | [15]; at 100.0 µM 97%
